In PubChem BioAssay AID602481 (Broad Institute, 2012):
Several values for one entry are separate records, joined by “and”; a condition that tells them apart may be missing. Equal entries are not always repeated. In all, about 360,000 compounds went through this assay and about 340 (0.094%) were called active. Cut-off read from the data, not from the text of the source: active = inhibition above about 40%; inconclusive = no clear call, values can overlap the other calls; inactive = below that. The full list was thinned out, with actives kept by preference. A structure can be active in one record and inactive in another.

system: 7,8-diaminopelargonic acid synthase BioA (Mycobacterium tuberculosis); test: M. tuberculosis BioA enzyme inhibitors, primary screen, biochemical, plate reader, single point, HTS (AID 602481); conditions: purified M. tuberculosis BioA enzyme, at 9.99 µM, stronger effect = higher value

Row | SMILES | inhibition
1 | CCN1[C@@H]2c3ccc(C4=CCCC4)c(=O)n3C[C@@H]2[C@@H](CO)[C@@H]1C(=O)NCc1ccccn1 | -3.69% (inactive)
2 | Cc1ccc(Cn2c(C)c3cnn(CC(=O)NCCN4CCOCC4)c(=O)c3c2C)cc1 | 11.4% (inactive)
3 | CC(C)(C)C1CCc2c(sc3nc(SCC(N)=O)nc(N)c23)C1 (stereo not given) | 7.83% (inactive)
4 | C[C@H](CO)N1C[C@H](C)[C@@H](CN(C)S(=O)(=O)c2ccccc2)OCCCC[C@H](C)Oc2ccc(NC(=O)NC3CCCCC3)cc2C1=O | -0.429% (inactive)
5 | CN(C)CC(=O)N1CCCCN2[C@@H](CO)[C@H](c3ccc(-c4cccnc4)cc3)[C@@H]2C1 | 0.035% (inactive)
6 | C[C@@H]1CN([C@@H](C)CO)C(=O)c2cc(NS(=O)(=O)c3cn(C)cn3)ccc2O[C@@H](C)CCCCO[C@H]1CN(C)S(=O)(=O)c1cccs1 | 0.052% (inactive)
7 | O=C(C[C@@H]1C[C@H]2c3cc(NC(=O)CC4CC4)ccc3O[C@H]2[C@@H](CO)O1)NCc1ccc2c(c1)OCO2 | -1.7% (inactive)
8 | O=C(C[C@@H]1CC[C@@H]2[C@H](COC[C@H](O)CN2S(=O)(=O)c2ccc(Oc3ccccc3)cc2)O1)NCCN1CCCCC1 | 9.19% (inactive)
9 | O=C(CSc1nnc(-c2ccncc2)n1C1CCCCC1)Nc1ccccc1 | -0.812% (inactive)
10 | C[C@H](CO)N1C[C@H](C)[C@@H](CN(C)C(=O)Cc2cccnc2)Oc2ncc(-c3ccncc3)cc2C1=O | 5.57% (inactive)
11 | CC(=O)N1[C@H](CO)[C@H]2c3ccccc3N(C(=O)c3ccc(F)cc3)C[C@H]21 | -3.14% (inactive)
12 | S=C1NC(c2ccccc2)=NCN1c1ccc(Br)cc1 | 0.0265% (inactive)
13 | CO[C@H]1CN(C)C(=O)c2ccc(NC(=O)c3cccc(Oc4ccccc4)c3)cc2OC[C@@H](C)NC[C@H]1C | 2.28% (inactive)
14 | CC(C)NC(=O)N(C)C[C@H]1Oc2c(NS(=O)(=O)c3ccc(Cl)cc3)cccc2C(=O)N([C@@H](C)CO)C[C@H]1C | -1.39% (inactive)
15 | CCCOc1cccc(C(=O)Nc2nnn(CCC)n2)c1 | -3.8% (inactive)
16 | Cc1noc(C)c1NC(=O)N(C)C[C@H]1Oc2ccc(NC(=O)Nc3ccc(C(F)(F)F)cc3)cc2CC(=O)N([C@@H](C)CO)C[C@@H]1C | -2.44% (inactive)
17 | CCCN(C)C[C@@H]1OCc2cnnn2CCCC(=O)N([C@H](C)CO)C[C@@H]1C | -0.996% (inactive)
18 | C[C@H](CO)N1C[C@H](C)[C@H](CN(C)S(=O)(=O)c2ccc(C#N)cc2)Oc2ncc(-c3cccc(F)c3)cc2C1=O | 4.36% (inactive)
19 | COc1ccc(S(=O)(=O)N(C)C[C@H]2OCCCC[C@H](C)Oc3ccc(NS(=O)(=O)c4c(C)noc4C)cc3C(=O)N([C@@H](C)CO)C[C@@H]2C)cc1 | -0.18% (inactive)
20 | CC(C)NC(=O)Nc1ccc2c(c1)C(=O)N([C@H](C)CO)C[C@H](C)[C@@H](CN(C)S(C)(=O)=O)OCCCC[C@@H](C)O2 | -1.93% (inactive)
21 | Cc1ccccc1S(=O)(=O)N1[C@H](CO)[C@@H](c2ccc(-c3ccccc3)cc2)[C@@H]1C#N | -1.28% (inactive)
22 | Cc1noc(C)c1S(=O)(=O)N(C)C[C@@H]1Oc2c(NS(=O)(=O)c3cn(C)cn3)cccc2C(=O)N([C@@H](C)CO)C[C@H]1C | -0.608% (inactive)

Row | SMILES | inhibition
23 | Cc1nc2nc(SCC(=O)NCc3ccco3)nn2c(C)c1Cc1ccccc1 | 45.5% (active)
24 | C[C@]12CCC(=O)C=C1C=CC1C2CC[C@@]2(C)C1CC[C@@]21CCC(=O)O1 (stereo not given in full) | 19.6% (inactive)
25 | CC(=O)c1ccc(N2CCN(C(=O)c3ccc4nc[nH]c4c3)CC2)cc1 | 57% (active)
26 | CC(=O)N[C@@H]1C=C[C@H](CC(=O)NCC2CCCCC2)O[C@H]1CO | -0.006% (inactive)
27 | Cc1ccc(S(=O)(=O)N(C)C[C@@H]2Oc3c(NC(=O)C4CC4)cccc3C(=O)N([C@H](C)CO)C[C@H]2C)cc1 | -0.505% (inactive)
28 | O=S(=O)(N[C@@H]1CC[C@H](CCn2cc(-c3ccccc3F)nn2)O[C@H]1CO)c1ccc(F)cc1 | 1.57% (inactive)
29 | O=C(Nc1cccc(F)c1)N1CCCCN2[C@H](CO)[C@H](c3ccc(C#CC4CC4)cc3)[C@@H]2C1 | 10.9% (inactive)
30 | CC(=O)N1[C@H](C(=O)N(C)C)[C@@H](CO)[C@@H]2Cn3c(ccc(-c4ccccc4)c3=O)[C@@H]21 | -1.69% (inactive)
31 | CNC(=O)C[C@H]1CC[C@H]2[C@@H](COc3ccc(NS(=O)(=O)c4ccc(F)cc4)cc3C(=O)N2C)O1 | 6.78% (inactive)
32 | CCCN1[C@H](C(=O)N2CCOCC2)[C@@H](CO)[C@@H]2Cn3c(ccc(/C=C/c4ccccc4)c3=O)[C@@H]21 | -3.1% (inactive)
33 | O=C(C[C@@H]1C[C@@H]2c3cc(NC(=O)C4CCC4)ccc3O[C@@H]2[C@@H](CO)O1)NCc1ccccc1 | -1.79% (inactive)
34 | CCCN1[C@H](C(=O)NCC)[C@@H](CO)[C@@H]2Cn3c(ccc(C4=CCCC4)c3=O)[C@@H]21 | -0.389% (inactive)
35 | CO[C@H]1CN(C)C(=O)c2ccc(NS(=O)(=O)c3cn(C)cn3)cc2OC[C@H](C)N(C)C[C@H]1C | -1.67% (inactive)
36 | CCCNC(=O)Nc1ccc2c(c1)C(=O)N(C)C[C@@H](OC)[C@@H](C)CN(C)[C@@H](C)CO2 | -0.7% (inactive)
37 | CCCN1C[C@H](C)[C@@H](OC)CN(C)C(=O)c2ccc(NC(=O)c3cnccn3)cc2OC[C@H]1C | -1.47% (inactive)
38 | Cc1ccccc1S(=O)(=O)N1[C@H](C#N)[C@H](c2ccccc2)[C@@H]1CO | -0.99% (inactive)
39 | Cc1ccccc1S(=O)(=O)N(C)C[C@@H]1OCc2ccccc2-c2c(n(C)c3ccccc23)C(=O)N([C@H](C)CO)C[C@H]1C | -1.26% (inactive)
40 | CC(=O)CSc1nnc(CSc2ncccn2)n1C1CCCCC1 | 43.5% (active)
41 | C[C@H](CO)N1C[C@H](C)[C@@H](CN(C)Cc2ccccc2)Oc2ccc(NC(=O)CCCN(C)C)cc2C1=O | -2.64% (inactive)
42 | CC(C)NC(=O)N(C)C[C@@H]1Oc2ccc(NC(=O)C3CC3)cc2C(=O)N([C@@H](C)CO)C[C@H]1C | -0.507% (inactive)
43 | Cn1c(=O)c2c(nc(OCc3cccnc3)n2Cc2ccccc2)n(C)c1=O | 69.8% (active)
44 | COc1ccc2c3c(c(=O)oc2c1OCC(=O)C(C)(C)C)CCCC3 | 0.336% (inactive)

Row | SMILES | inhibition
45 | COc1ccc(C(=O)N(C)Cc2ccc(OC)c(OC)c2OC)cc1S(=O)(=O)N1CCOCC1 | -0.32% (inactive)
46 | O=C(NCC1CC1)[C@@H]1[C@@H](CO)[C@@H]2Cn3c(ccc(-c4ccccc4)c3=O)[C@H]1N2Cc1nccs1 | 0.617% (inactive)
47 | C[C@H](CO)N1C[C@H](C)[C@@H](CN(C)C(=O)Nc2ccc3c(c2)OCO3)Oc2ccc(NS(=O)(=O)c3ccc(Cl)cc3)cc2C1=O | 0.544% (inactive)
48 | C/C=C/c1cnc2c(c1)C(=O)N([C@H](C)CO)C[C@@H](C)[C@H](CN(C)Cc1cccc(C(=O)O)c1)O2 | 0.203% (inactive)
49 | CC(C)NC(=O)Nc1cccc2c1O[C@@H](CN(C)Cc1ccc(C(=O)O)cc1)[C@@H](C)CN([C@H](C)CO)C2=O | -3.95% (inactive)
50 | C[C@@H]1CN([C@H](C)CO)C(=O)c2cc(NC(=O)Nc3ccc(F)cc3)ccc2O[C@@H]1CN(C)Cc1ccc(Cl)c(Cl)c1 | -0.852% (inactive)
51 | Cc1noc(C)c1NC(=O)Nc1cccc2c1O[C@H](CN(C)S(C)(=O)=O)[C@H](C)CN([C@H](C)CO)C2=O | 3.42% (inactive)
52 | C[C@H]1CN([C@@H](C)CO)S(=O)(=O)c2ccc(C#Cc3ccccc3)cc2O[C@H]1CN(C)S(=O)(=O)c1cn(C)cn1 | 0.612% (inactive)
53 | O=C(Cc1ccccc1)N1C[C@H]2[C@@H](c3ccccc31)[C@H](CO)N2C(=O)C1CCOCC1 | -4.05% (inactive)
54 | COc1ccccc1-c1n[nH]nc1C1=CC(=O)CC(C)(C)C1 | -1.72% (inactive)
55 | CC(=O)O[C@]1(C(C)=O)CC[C@H]2[C@@H]3C=C(C)C4=CC(=O)CC[C@]4(C)[C@H]3CC[C@@]21C | 13.2% (inactive) and 51.3% (active)
56 | CCC(=O)Nc1ccc2c(c1)C(=O)N(C)[C@@H]1CC[C@H](CC(=O)NCc3ccccc3)O[C@H]1CO2 | -0.647% (inactive)
57 | CC(C)NC(=O)N(C)C[C@@H]1Oc2ccc(NC(=O)CCCCCC(=O)Nc3ccccc3N)cc2C(=O)N([C@@H](C)CO)C[C@H]1C | -2.93% (inactive)
58 | CCNC(=O)C[C@@H]1CC[C@H](NC(=O)C2CCC2)[C@@H](CO)O1 | 0.933% (inactive)
59 | O=C(C[C@@H]1C=C[C@@H](NC(=O)c2ccccn2)[C@@H](CO)O1)NCc1cc(F)cc(F)c1 | -2.07% (inactive)
60 | C[C@@H]1CN([C@H](C)CO)C(=O)Cc2cc(NC(=O)CCCCCC(=O)Nc3ccccc3N)ccc2O[C@H]1CN(C)S(=O)(=O)c1ccc(F)cc1 | 0.122% (inactive)
61 | O=C(CSc1n[nH]c(-c2cccnc2)n1)Nc1ccc(Cl)cc1 | 16.3% (inactive)
62 | COc1cc(OC)cc(-c2nc3nc(C)c(CCC(=O)NCc4ccco4)c(C)n3n2)c1 | -1.9% (inactive)
63 | Cn1nccc1/C=N\NC(=O)c1ccc(Cl)cc1 | 69.1% (active)
64 | CC1(C)CC(=O)C=C(c2ccc(Cl)c(C(F)(F)F)c2)C1 | -0.352% (inactive)
65 | C[C@H]1CN([C@@H](C)CO)C(=O)c2cc(C3=CCCC3)cnc2O[C@@H]1CN(C)Cc1cccnc1 | 4.42% (inactive)
